Source: PubChem BioAssay
The source made the active and inactive calls.

Tests used:
[1] = test system: wheat germ agglutinin (Triticum aestivum), Alexa647-labelled; experiment: Alexa647-WGA lectin binding to printed small molecules – biochemical, small-molecule microarray, 635/667 nm fluorescence, artefact control for SMM control-protein annotation, profiling panel (AID 1140); settings: WGA-A647 binding, 635 nm fluorescence, higher = more signal;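 also: score merges 667 nm feature emission with signal to noise over triplicate slides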
[2] = molecular target: Luciferin 4-monooxygenase (Photinus pyralis) (UniProt P08659); experiment: inhibition of purified Photinus pyralis luciferase – biochemical, luminescence, purified enzyme, 2006 set, primary screen (AID 1141); settings: purified firefly luciferase, SteadyGlo luminescence, 30 min; higher = more signal, called active from +8 up or from −8 down;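 also: cell-free assay with purified firefly luciferase at 100 ng per well in PBS; test concentration not given here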
[3] = test system: Wnt5a (protein binding on small-molecule microarray); experiment: small molecules binding Wnt5a protein – biophysical, small-molecule microarray, 635/667 nm fluorescence, primary screen (AID 1142); settings: 635 nm fluorescence, higher = more signal;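 also: fluorescence read at 667 nm with signal to noise per printed feature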
[4] = ATP-based viability of Huh7 replicon cells – cell-based, CellTiter-Glo luminescence, basal, 48 h, cytotoxicity control for HCV replication inhibitor project, primary screen (AID 1143); settings: higher = more signal, called active from +8 up or from −8 down;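 also: Huh7 hepatoma cells carrying a hepatitis C replication reporter with no stimulus; test concentration not given here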
[5] = basal CRE-LacZ reporter activity in PC12 – cell-based, unstimulated, primary screen (AID 1145); settings: no forskolin, luminescence, 4.5 h, higher = more signal, called active from +8 up or from −8 down
[6] = forskolin-driven CRE-LacZ activity in PC12 – cell-based, CRE-LacZ reporter, forskolin-stimulated, primary screen (AID 1146); settings: luminescence, 4.5 h, higher = more signal, called active from +8 up or from −8 down;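 also: PC12 cells with 6xCRE LacZ reporter stimulated by forskolin 10 µM; beta-galactosidase reporter signal reflecting CREB driven transcription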
[7] = molecular target: Streptavidin (Streptomyces avidinii) (UniProt P22629); experiment: compounds binding control protein streptavidin – biophysical, small-molecule microarray, 635/667 nm fluorescence, artefact control for SMM compound annotation, primary screen (AID 1147); settings: higher = more signal;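 also: signal reflects streptavidin binding to arrayed compounds as a control protein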
[8] = probe aInhba binding on compound microarray – biochemical, small-molecule microarray, 635/667 nm fluorescence, primary screen (AID 1148); settings: higher = more signal;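 also: score merges 667nm spot fluorescence with signal-to-noise for antibody binding to printed compounds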
Torsin-1A (Homo sapiens) [9] = molecular target: Torsin-1A (Homo sapiens) (UniProt O14656); experiment: TOR1A wild-type binding on microarray – cell lysate, small-molecule microarray, lysate, 635/667 nm, primary screen (AID 1149); settings: COS7 hTOR1A-WT lysate, 635 nm fluorescence, higher = more signal
Torsin-1A (Homo sapiens) [10] = molecular target: Torsin-1A (Homo sapiens) (UniProt O14656); experiment: torsin A mutant lysate binding on microarrays – cell lysate, small-molecule microarray, COS7 lysate, 635/667 nm fluorescence, primary screen (AID 1150); settings: COS7 hTOR1A mutant lysate, 635 nm fluorescence, higher = more signal;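 also: score pools 667 nm emission and signal to noise measuring lysate protein binding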
[11] = test system: Sonic hedgehog protein (Shh); experiment: Sonic hedgehog microarray binding compounds – biochemical, small-molecule microarray, 635/667 nm fluorescence, primary screen (AID 1151); settings: 635 nm fluorescence, higher = more signal;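 also: Shh protein binding to compounds spotted on small-molecule microarray slides; score combines spot fluorescence intensity with signal-to-noise across triplicate slides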
[12] = optical density shifts of acrAB sulA E. coli – strain DRC41, OD650, 48 h, E. coli filamentation inducer project, primary screen (AID 1152); settings: higher = more signal, called active from +8 up or from −8 down;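 also: E. coli MC1000 strain DRC41 lacking acrAB efflux pump and sulA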
[13] = probe aLefty1 binding on compound microarray – biochemical, small-molecule microarray, 635/667 nm fluorescence, primary screen (AID 1153); settings: higher = more signal;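 also: score merges spot fluorescence with signal-to-noise ratio from the scanned slide images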
[14] = plasmodial surface anion channel blockers, osmotic lysis – cell-based, P. falciparum Indochina, OD700, 1 h, primary screen (AID 1154); settings: P. falciparum Indochina infected RBC osmotic lysis, higher = more signal, called active from +8 up or from −8 down
[15] = plasmodial surface anion channel blockers, osmotic lysis – cell-based, P. falciparum Indochina, OD700, 2 h, primary screen (AID 1155);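 also: lysis reports solute entry through the parasite surface anion channel PSAC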; settings: P. falciparum Indochina infected erythrocytes, higher = more signal, called active from +8 up or from −8 down
[16] = changes in parasitized red cell lysis, either direction – P. falciparum Indochina, OD700, 3 h, PSAC antagonist project, primary screen (AID 1156); settings: P. falciparum-infected erythrocytes, osmotic lysis, higher = more signal, called active from +8 up or from −8 down
[17] = plasmodial surface anion channel blockers, osmotic lysis – cell-based, P. falciparum Indochina, OD700, 18 h, primary screen (AID 1157); settings: P. falciparum Indochina infected erythrocytes, osmotic lysis OD700, 18 h; higher = more signal, called active from +8 up or from −8 down
[18] = S6 kinase pathway phospho-S6 level changes – cell-based, A549, cytoblot, luminescence, serum-stimulated, primary screen (AID 1158); settings: 5 h, higher = more signal;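 also: serum-stimulated A549 lung adenocarcinoma cells; signal is phosphorylated S6 detected by cytoblot immunostaining with HRP secondary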
[19] = molecular target: NADPH oxidase 2 (Homo sapiens) (UniProt P04839); experiment: compounds shifting NOX2 Amplex Red fluorescence – cell-based, HEK293-NOX2, PMA-stimulated, NOX inhibitor project, primary screen (AID 1159); settings: 45 min, higher = more signal, called active from +8 up or from −8 down; also: test concentration not given here
[20] = molecular target: NADPH oxidase 4 (Homo sapiens) (UniProt Q9NPH5); experiment: compounds shifting NOX4 Amplex Red fluorescence – cell-based, HEK293-NOX4, tetracycline-induced, NOX inhibitor project, primary screen (AID 1160); settings: HEK293-NOX4, Amplex Red H2O2 fluorescence, 45 min; higher = more signal, called active from +8 up or from −8 down
NADPH oxidase 4 (Homo sapiens), sequence (Q9NPH5 whole entry, looked up): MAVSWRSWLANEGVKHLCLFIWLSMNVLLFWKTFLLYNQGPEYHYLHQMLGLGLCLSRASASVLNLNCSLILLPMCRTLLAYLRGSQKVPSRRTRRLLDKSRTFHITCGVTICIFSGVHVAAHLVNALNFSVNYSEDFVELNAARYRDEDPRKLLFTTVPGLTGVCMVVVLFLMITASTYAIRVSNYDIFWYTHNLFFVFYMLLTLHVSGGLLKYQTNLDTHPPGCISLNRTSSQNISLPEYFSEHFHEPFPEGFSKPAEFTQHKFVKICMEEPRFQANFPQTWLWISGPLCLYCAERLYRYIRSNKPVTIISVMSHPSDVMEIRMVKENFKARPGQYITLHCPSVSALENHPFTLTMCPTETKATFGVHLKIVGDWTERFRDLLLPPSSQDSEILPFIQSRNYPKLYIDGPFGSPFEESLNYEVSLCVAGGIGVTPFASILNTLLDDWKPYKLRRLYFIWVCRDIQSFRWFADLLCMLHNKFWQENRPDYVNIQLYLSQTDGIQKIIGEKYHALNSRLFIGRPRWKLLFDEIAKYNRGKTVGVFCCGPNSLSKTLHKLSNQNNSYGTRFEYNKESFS

Luciferin 4-monooxygenase (Photinus pyralis), sequence (P08659 whole entry, looked up): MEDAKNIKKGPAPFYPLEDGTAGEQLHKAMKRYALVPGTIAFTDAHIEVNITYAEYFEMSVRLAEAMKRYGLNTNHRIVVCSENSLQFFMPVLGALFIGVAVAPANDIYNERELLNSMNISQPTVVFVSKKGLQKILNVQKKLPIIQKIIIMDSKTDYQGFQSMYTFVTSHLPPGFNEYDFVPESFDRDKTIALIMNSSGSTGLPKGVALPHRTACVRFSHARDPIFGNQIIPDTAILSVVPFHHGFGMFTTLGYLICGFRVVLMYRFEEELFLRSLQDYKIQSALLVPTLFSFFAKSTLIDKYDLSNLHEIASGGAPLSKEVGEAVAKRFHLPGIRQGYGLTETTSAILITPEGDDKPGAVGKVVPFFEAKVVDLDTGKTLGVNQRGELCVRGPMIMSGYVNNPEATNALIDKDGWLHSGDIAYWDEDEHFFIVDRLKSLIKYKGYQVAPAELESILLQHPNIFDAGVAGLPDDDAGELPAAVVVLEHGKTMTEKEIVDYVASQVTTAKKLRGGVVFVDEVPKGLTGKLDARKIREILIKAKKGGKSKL
Torsin-1A (Homo sapiens), sequence (O14656 whole entry, looked up): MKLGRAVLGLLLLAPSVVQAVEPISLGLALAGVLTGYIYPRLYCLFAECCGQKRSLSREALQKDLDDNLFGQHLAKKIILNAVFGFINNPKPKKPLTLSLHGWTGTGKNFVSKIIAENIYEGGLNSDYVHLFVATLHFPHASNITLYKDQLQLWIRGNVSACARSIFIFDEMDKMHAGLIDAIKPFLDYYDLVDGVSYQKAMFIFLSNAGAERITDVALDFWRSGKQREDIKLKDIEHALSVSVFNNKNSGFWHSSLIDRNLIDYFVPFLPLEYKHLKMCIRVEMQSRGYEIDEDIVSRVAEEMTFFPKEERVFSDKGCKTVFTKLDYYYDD
Streptavidin (Streptomyces avidinii), sequence (P22629 whole entry, looked up): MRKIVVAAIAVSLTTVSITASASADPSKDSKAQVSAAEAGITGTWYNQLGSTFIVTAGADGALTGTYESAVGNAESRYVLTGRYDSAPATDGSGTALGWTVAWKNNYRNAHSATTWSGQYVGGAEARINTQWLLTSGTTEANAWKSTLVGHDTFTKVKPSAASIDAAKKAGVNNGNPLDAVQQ
NADPH oxidase 2 (Homo sapiens), sequence (P04839 whole entry, looked up): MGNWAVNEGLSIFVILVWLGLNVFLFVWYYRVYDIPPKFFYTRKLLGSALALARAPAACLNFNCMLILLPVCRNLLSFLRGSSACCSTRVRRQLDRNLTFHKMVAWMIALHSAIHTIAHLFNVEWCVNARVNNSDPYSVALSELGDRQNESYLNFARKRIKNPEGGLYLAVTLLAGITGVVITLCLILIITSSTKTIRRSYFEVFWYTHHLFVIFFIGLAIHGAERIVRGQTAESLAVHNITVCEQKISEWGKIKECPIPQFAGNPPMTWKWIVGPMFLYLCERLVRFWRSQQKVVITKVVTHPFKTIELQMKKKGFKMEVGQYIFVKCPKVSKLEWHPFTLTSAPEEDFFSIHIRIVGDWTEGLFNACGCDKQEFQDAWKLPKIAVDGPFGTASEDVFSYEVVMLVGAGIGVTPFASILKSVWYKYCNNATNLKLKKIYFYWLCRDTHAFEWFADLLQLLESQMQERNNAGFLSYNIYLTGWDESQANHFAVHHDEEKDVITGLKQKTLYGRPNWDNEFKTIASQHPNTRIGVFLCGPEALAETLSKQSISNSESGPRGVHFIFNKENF

Structure (SMILES)	composite z-score [1]	z-score [2]	composite z-score [3]	z-score [4]	z-score [5]	z-score [6]	composite z-score [7]	composite z-score [8]	composite z-score (Torsin-1A (Homo sapiens) [9])	composite z-score (Torsin-1A (Homo sapiens) [10])	composite z-score [11]	z-score [12]	composite z-score [13]	z-score [14]	z-score [15]	z-score [16]	z-score [17]	z-score [18]	z-score [19]	z-score [20]
C=C(COC)C(=O)CC[C@@H](OC(=O)c1ccccc1-c1ccccc1C(=O)O)c1cccc(OCCO)c1	-0.478	-3.64 (inactive)	0.0174	0.483 (inactive)	2.37 (inactive)	0.0416 (inactive)	-0.52	-0.128	0.785	0.455	0.404	0.908 (inactive)	-0.144	8.07 (active)	1.28 (inactive)	1.28 (inactive)	0.236 (inactive)	-0.178	3.24 (inactive)	1.34 (inactive)
COc1c(C)cc(-c2cc3c(c(CCc4ccccc4)n2)[Si](C(C)C)(C(C)C)OC3)cc1C	-0.442	-0.374 (inactive)	-0.0652	0.236 (inactive)	0.12 (inactive)	-0.867 (inactive)	-0.0683	0.0659	0.367	0.362	0.981	2.56 (inactive)	0.112	1.18 (inactive)	-0.803 (inactive)	-0.428 (inactive)	-1.57 (inactive)	0.663	0.726 (inactive)	0.907 (inactive)
COc1ccc([Si](C)(C)[C@@H]2[C@@H](CC(=O)N3CCC[C@H]3CO)O[C@]3(C(=O)N(Cc4ccc(I)cc4)c4ccccc43)[C@H]2C)cc1	1.07	-0.765 (inactive)	0.229	-4.55 (inactive)	0.105 (inactive)	-1.86 (inactive)	0.983	-0.109	0.626	0.199	0.646	1.97 (inactive)	0.0677	5.17 (inactive)	0.0509 (inactive)	-0.7 (inactive)	-1.17 (inactive)	2.62	2.26 (inactive)	0.932 (inactive)
CC(C)C(CO)N1C(=O)[C@@H]2C3C(=O)OCCC/C=C\[C@H]3OC23C=CCN(C(C)C)C(=O)[C@@H]13 (stereo not given in full)	-1.14	-0.774 (inactive)	-0.0608	0.303 (inactive)	0.333 (inactive)	-1.18 (inactive)	-0.643	0.0228	0.286	0.703	0.321	2.21 (inactive)	-0.142	-0.0173 (inactive)	-0.96 (inactive)	-0.677 (inactive)	-1.36 (inactive)	0.225	0.914 (inactive)	0.527 (inactive)
C[N+](C)(C)CCCC[C@@H]1NC(=O)[C@@H]2C[C@H](C(=O)NCCCCCNC(=O)CS)[C@H](c3ccc(O)cc3)N2C1=O	0.477	-0.703 (inactive)	0.684	-0.244 (inactive)	-0.398 (inactive)	-0.757 (inactive)	-0.101	-0.128	0.348	0.305	1.42	1.18 (inactive)	-0.0536	0.453 (inactive)	-1.65 (inactive)	-4.23 (inactive)	-2.4 (inactive)	1.4	0.621 (inactive)	0.774 (inactive)
[N-]=[N+]=NCc1ccccc1C[C@@]1(C(=O)O)N=C(c2ccc(OCCCO)cc2)O[C@@H]1c1ccccc1	1.1	-1.05 (inactive)	0.0855	-0.563 (inactive)	-0.137 (inactive)	0.718 (inactive)	0.246	-0.0421	-0.233	0.0019	-0.515	0.706 (inactive)	-0.0654	15.1 (active)	2.07 (inactive)	0.912 (inactive)	0.199 (inactive)	0.218	1.07 (inactive)	1.34 (inactive)
CC(=O)OC(C/C=C\B1OC(C)(C)C(C)(C)O1)c1ccccc1 (stereo not given)	-0.405	-1.54 (inactive)	-0.115	-3.4 (inactive)	3.04 (inactive)	-2.27 (inactive)	-0.748	-0.284	-0.611	0.301	-0.236	-2.2 (inactive)	-0.147	0.344 (inactive)	-0.832 (inactive)	-0.628 (inactive)	-1.04 (inactive)	3.07	-0.889 (inactive)	0.478 (inactive)
C=CCC(OC(C)=O)[C@@H]1[C@@H](N(Cc2ccc(-c3cccc(C(F)(F)F)c3)o2)C(=O)c2ccc(-c3ccccc3)cc2)c2cc(OCCCO)ccc2N1C(=O)Cc1ccc(OC)cc1 (stereo not given in full)	0.15	-0.626 (inactive)	0.0578	-1.84 (inactive)	1.38 (inactive)	-0.0892 (inactive)	-0.152	-0.273	-0.267	0.0992	0.214	1.73 (inactive)	-0.0501	0.963 (inactive)	0.485 (inactive)	0.218 (inactive)	-0.0843 (inactive)	0.509	0.964 (inactive)	1.06 (inactive)
